Assay [1] in a line: resazurin metabolic signal in HepG2 cells – cell-based, resazurin fluorescence, 24 h, PK04 Diversity Set, profiling panel (AID 1172). The conditions noted are these: HepG2 viability, higher = more signal.
A short description of assay [2]: budding yeast growth changes without added modifier – OD600, strain BY4716, 24 h, basal condition, primary screen (AID 1173). The conditions noted are these: S. cerevisiae BY4716 growth, OD600, 24 h; higher = more signal, called active from +8 up or from −8 down.
Assay [3] is described as follows: viability profiling in MM1S myeloma cells – cell-based, resazurin fluorescence, basal, 24 h, PK04 Diversity Set, profiling panel (AID 1174).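 Note: MM1S multiple myeloma cell line.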 The conditions noted are these: higher = more signal, called active from +8 up or from −8 down.
Assay [4] deals with Dihydroorotate dehydrogenase (quinone), mitochondrial (Plasmodium falciparum (isolate 3D7)) (UniProt Q08210). Kind of assay: inhibition of P. falciparum DHODH – biochemical, C-terminal His tag, absorbance 600 nm, primary screen (AID 1175).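 Note: recombinant parasite enzyme with a five histidine tag at its C terminus.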 The conditions noted are these: PfDHODH enzyme, DCIP absorbance 600 nm; higher = more signal, called active from +8 up or from −8 down.
Assay [5] in a line: inhibition of PAO1 biofilm formation – strain PAO1, LB-PBS medium, absorbance 600 nm, primary screen (AID 1176). The conditions noted are these: P. aeruginosa PAO1 growth/biofilm, A600, 12 h; higher = more signal.
The nature of assay [6]: growth modulation of vineyard yeast isolate – strain RM11-1a, OD600, basal, 24 h, primary screen (AID 1177).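 Note: cultures grown under basal conditions with no added stressor.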 The note with it: S. cerevisiae RM11-1a growth, OD600, 24 h; higher = more signal, called active from +8 up or from −8 down.
The nature of assay [7]: growth of efflux-deficient E. coli DRC39 – strain DRC39, OD650, 24 h, E. coli filamentation inducers, primary screen (AID 1178).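 Note: growth measured as culture turbidity by optical density at 650 nm.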 The conditions noted are these: E. coli DRC39 acrAB, higher = more signal, called active from +8 up or from −8 down.
Assay [8] can be described thus: growth of efflux-deficient E. coli DRC39 – strain DRC39, OD650, 48 h, E. coli filamentation inducers, primary screen (AID 1179).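 Note: screen aims at cell division blockers that make cells filament.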 The conditions noted are these: E. coli DRC39 delta-acrAB growth, higher = more signal, called active from +8 up or from −8 down.
Assay [9] in a line: viability profiling in RPMI8226 myeloma cells – cell-based, resazurin fluorescence, basal, 24 h, PK04 Diversity Set, profiling panel (AID 1180).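 Note: RPMI8826 multiple myeloma cell line at 5000 cells per well.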 The note with it: higher = more signal. (Alamar Blue is a resazurin reagent that responds to reducing activity.)
In assay [10] the target is E3 ubiquitin-protein ligase XIAP (Homo sapiens) (UniProt P98170). Kind of assay: small molecules binding XIAP protein – biophysical, small-molecule microarray, fluorescence 635 nm, primary screen (AID 1181).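 Note: score merges 667 nm emission and signal to noise over triplicate slides.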 The note with it: higher = more signal.
The subject of assay [11] is XIP peptide (Xip251-270) binding. Kind of assay: XIP fragment 251-270 binding compounds – biochemical, small-molecule microarray, fluorescence 635/667 nm, 0.1 µg/mL protein, primary screen (AID 1182). The note with it: fluorescent protein binding, 635 nm, higher = more signal, called active from +8 up or from −8 down.
The next assay relates to XIP peptide (Xip251-270). Kind of assay: compounds binding XIP fragment 251-270 – biochemical, small-molecule microarray, fluorescence 635/667 nm, 0.5 µg/mL protein, primary screen (AID 1183). The conditions noted are these: fluorescence 635 nm, higher = more signal.
Assay [12] in a line: blood-stage malaria parasite viability loss – strain 3D7, DAPI fluorescence, 100 nL, primary screen (AID 1184).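 Note: parasites grown inside human red blood cells in medium with human serum.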 The conditions noted are these: P. falciparum 3D7 growth, 3 d, higher = more signal.
In assay [13] the target is Homeobox protein Hox-A13 (Mus musculus) (UniProt Q62424). In words: disruptors of Hoxa13 oligonucleotide interaction – biochemical, fluorescence polarization, labeled oligonucleotide, primary screen (AID 1185). The conditions noted are these: Hoxa13:DNA binding, 15 min, higher = more signal, called active from +8 up or from −8 down. A general note: Fluorescence polarisation rises when a labelled molecule tumbles more slowly, as on binding a larger partner.

Assay [14] in a line: blockers of DNA damage checkpoint Chk1 activation – imaging, HeLa, hydroxyurea, phospho-Chk1 antibody, percent positive cells, primary screen (AID 1186). The note with it: hydroxyurea-induced phospho-Chk1 immunofluorescence imaging, higher = more signal.
Assay [15] can be described thus: blockers of DNA damage checkpoint Chk1 activation – imaging, HeLa, hydroxyurea, phospho-Chk1 nuclear intensity, primary screen (AID 1187). The note with it: hydroxyurea-induced phospho-Chk1 immunofluorescence imaging, higher = more signal.

Active and inactive are the calls of the source. Unless noted, the rule behind the calls is not given here.

Chain of E3 ubiquitin-protein ligase XIAP (Homo sapiens) (P98170 whole entry, looked up, the tested form may be a part): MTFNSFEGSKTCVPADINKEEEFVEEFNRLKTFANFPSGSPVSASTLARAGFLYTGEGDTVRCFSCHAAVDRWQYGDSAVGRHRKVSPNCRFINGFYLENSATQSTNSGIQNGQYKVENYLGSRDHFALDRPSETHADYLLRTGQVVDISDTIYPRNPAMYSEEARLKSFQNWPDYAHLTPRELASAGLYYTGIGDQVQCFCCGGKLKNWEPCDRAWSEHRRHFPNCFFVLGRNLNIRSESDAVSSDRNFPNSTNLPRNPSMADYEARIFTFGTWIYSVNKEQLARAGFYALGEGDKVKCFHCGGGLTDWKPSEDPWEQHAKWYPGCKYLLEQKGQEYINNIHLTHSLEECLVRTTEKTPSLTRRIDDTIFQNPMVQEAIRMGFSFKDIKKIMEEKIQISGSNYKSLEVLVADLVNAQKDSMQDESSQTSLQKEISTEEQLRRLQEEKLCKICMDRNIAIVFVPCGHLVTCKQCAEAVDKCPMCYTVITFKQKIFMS
Chain of Dihydroorotate dehydrogenase (quinone), mitochondrial (Plasmodium falciparum (isolate 3D7)) (Q08210 whole entry, looked up): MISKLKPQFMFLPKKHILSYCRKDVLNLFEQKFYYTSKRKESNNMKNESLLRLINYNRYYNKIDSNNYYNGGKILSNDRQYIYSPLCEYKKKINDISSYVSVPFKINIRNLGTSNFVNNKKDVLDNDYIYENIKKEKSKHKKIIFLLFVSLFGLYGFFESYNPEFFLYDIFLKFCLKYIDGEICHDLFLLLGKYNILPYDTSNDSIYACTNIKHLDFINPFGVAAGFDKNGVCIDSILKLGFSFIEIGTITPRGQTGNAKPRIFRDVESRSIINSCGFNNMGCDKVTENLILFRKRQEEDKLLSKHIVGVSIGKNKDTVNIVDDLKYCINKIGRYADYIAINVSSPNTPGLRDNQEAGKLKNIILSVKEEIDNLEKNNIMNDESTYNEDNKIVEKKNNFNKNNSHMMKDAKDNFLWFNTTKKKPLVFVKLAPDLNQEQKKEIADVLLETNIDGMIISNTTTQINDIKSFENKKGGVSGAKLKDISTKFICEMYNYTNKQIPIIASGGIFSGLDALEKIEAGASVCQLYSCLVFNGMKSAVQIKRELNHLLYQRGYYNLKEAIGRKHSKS
Chain of Homeobox protein Hox-A13 (Mus musculus) (Q62424 whole entry, looked up): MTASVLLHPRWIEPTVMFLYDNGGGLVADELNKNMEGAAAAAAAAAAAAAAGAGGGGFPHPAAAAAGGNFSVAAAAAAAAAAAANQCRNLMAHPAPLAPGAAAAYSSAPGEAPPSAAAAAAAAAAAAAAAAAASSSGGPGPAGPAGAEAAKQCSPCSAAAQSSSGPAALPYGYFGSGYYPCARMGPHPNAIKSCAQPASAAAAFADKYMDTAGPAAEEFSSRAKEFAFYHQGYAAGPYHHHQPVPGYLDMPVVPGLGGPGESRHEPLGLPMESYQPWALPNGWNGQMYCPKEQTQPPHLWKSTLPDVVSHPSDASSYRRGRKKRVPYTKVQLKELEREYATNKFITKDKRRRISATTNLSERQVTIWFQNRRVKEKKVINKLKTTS

Regarding `CC1CC/C=C\[C@H]2OC34C=CCN(c5ccc(Cl)cc5)C(=O)[C@H]3N(C(C)CO)C(=O)[C@]4(C)C2C(=O)O1` (some centres undefined), the z-score in [1] was 0.66; in assay [2], -0.876 (inactive); in assay [3] it was 0.535 (inactive); in assay [5], -0.428 (inactive); in [6] it was 0.33 (inactive); in [7], 1.31 (inactive). In addition, the z-score in [8] is 1.48 (inactive); in assay [9], 0.555; in assay [12], -0.111; in assay [13] it was -4.76 (inactive); in assay [14], 0.558 (inactive); in [15], -0.11 (inactive). The composite z-score in assay [4] is 0.291 (inactive); in [10], 0.3; in [11], -0.103 (inactive); in the assay with XIP peptide (Xip251-270), -0.279.

Turning to `CC[C@@H]1C=C(C(=O)O)[C@H](c2ccc(C#N)cc2)N1S(=O)(=O)c1ccc(C)cc1`, the z-score in assay [1] was -0.835; in assay [2], 0.965 (inactive); in assay [3] it was -0.933 (inactive); in assay [5] it was -0.0601 (inactive); in assay [6], -0.242 (inactive); in assay [7] it was -0.266 (inactive). Further, the z-score was -0.0211 (inactive) in assay [8]; -1.21 in assay [9]; 1.91 in [12]; -4.62 (inactive) in assay [13]; 0.208 (inactive) in assay [14]; -0.0106 (inactive) in assay [15]. Besides, the composite z-score in assay [4] was -1.93 (inactive); in assay [10] it was 0.0153; in [11], 0.377 (inactive); in the assay on XIP peptide (Xip251-270), -0.172.

As for `COc1cc(C(O)C2C=CC3C(=O)N(C)C(=O)C3N2Nc2ccccc2)cc(OC)c1OC` (centres undefined), the z-score in [1] was -0.237; in assay [2], -2.86 (inactive); in assay [3], 0.162 (inactive); in assay [5] it was 0.586 (inactive); in [6] it was 0.155 (inactive); in assay [7], -0.654 (inactive). Moreover, the z-score in assay [8] was -0.852 (inactive); in assay [9] it was -0.0998; in assay [12] it was -0.164; in assay [13], -3.7 (inactive); in assay [14] it was -0.129 (inactive); in assay [15], -0.0016 (inactive). Besides, the composite z-score in assay [4] is 0.377 (inactive); in assay [10] it was 0.14; in assay [11], 1.13 (inactive); in the assay on XIP peptide (Xip251-270), -0.0114.

Consider `CC(C)NC(=O)[C@@]1(C)c2ccccc2C(=O)N(Cc2ccc(OC(F)(F)F)cc2)[C@H]1c1ccc(CO)cc1`, for which the z-score in [1] is -1.09; in [2], 0.154 (inactive); in assay [3], 0.796 (inactive); in [5] it was 0.559 (inactive); in assay [6], 0.973 (inactive); in assay [7], -0.048 (inactive). The z-score is -0.6 (inactive) in assay [8]; 0.959 in assay [9]; -1.75 in assay [12]; -3.07 (inactive) in [13]; -0.0939 (inactive) in [14]; -0.0444 (inactive) in assay [15]. For the same molecule, the composite z-score is -0.852 (inactive) in [4], -0.217 in assay [10], 0.697 (inactive) in assay [11] and 0.836 in the assay with XIP peptide (Xip251-270).

For `CO[C@H]1O[C@H](CO)[C@@H](OC(=O)Nc2ccccc2)[C@H](OC(=O)c2cc3ccccc3[nH]2)[C@H]1OC(=O)c1cc2ccccc2[nH]1`, the z-score was -1.09 in [1]; -0.388 (inactive) in assay [2]; -1.59 (inactive) in assay [3]; 0.125 (inactive) in assay [5]; -0.643 (inactive) in assay [6]; 1.54 (inactive) in assay [7]. In addition, the z-score in assay [8] is 1.45 (inactive); in assay [9], -1.64; in [12] it was -1.83; in [13] it was -4.4 (inactive); in assay [14], -0.389 (inactive); in assay [15], -0.562 (inactive). Also, the composite z-score is -0.49 (inactive) in assay [4], 0.246 in assay [10], 2.41 (inactive) in [11] and 0.783 with XIP peptide (Xip251-270).

With `CCOC(=O)C[C@H]1[C@H](OC(=O)c2cc3ccccc3oc2=O)[C@@H](NC(=O)CC(C)C)c2cc(OCCCO)ccc2N1C(=O)c1ccc2ccccc2n1`, the z-score in [1] was -0.792; in [2], 0.738 (inactive); in assay [3], -0.043 (inactive); in assay [5], 0.555 (inactive); in assay [6] it was 1.44 (inactive); in assay [7] it was -0.463 (inactive). The z-score in [8] was -0.416 (inactive); in [9], -0.493; in assay [12], -0.533; in assay [13] it was -4.43 (inactive); in assay [14] it was -0.121 (inactive); in assay [15], -0.507 (inactive). Further, the composite z-score in assay [4] was 0.544 (inactive); in [10], -0.102; in assay [11], 2.46 (inactive); in the assay with XIP peptide (Xip251-270) it was 0.46.

As for `O=C1N(CCS(=O)(=O)c2ccccc2)c2ccccc2[C@H]2OC(c3ccc(OCCCO)cc3)=N[C@@]12Cc1ccccc1`, the z-score in assay [1] was 0.676; in assay [2], -0.148 (inactive); in [3], -2.38 (inactive); in [5] it was 0.755 (inactive); in assay [6], 2.01 (inactive); in assay [7], 2.46 (inactive). Besides, the z-score is 1.13 (inactive) in [8]; -1.96 in assay [9]; -1.92 in assay [12]; -0.41 (inactive) in assay [13]; -0.37 (inactive) in assay [14]; 0.158 (inactive) in [15]. The composite z-score in assay [4] is -0.0331 (inactive); in [10], 0.211; in [11], 3.13 (inactive); with XIP peptide (Xip251-270), 0.832.

`O=C(O)[C@@H]1C[C@@H]2C(=O)N3CCC[C@H]3C(=O)N2[C@@H]1c1ccc(O)cc1`: the z-score is -0.155 in assay [1]; -1.8 (inactive) in assay [2]; -0.695 (inactive) in assay [3]; 1.03 (inactive) in assay [5]; -0.113 (inactive) in assay [6]; 0.437 (inactive) in [7]. Also, the z-score in assay [8] is -0.535 (inactive); in [9], 0.16; in assay [12] it was -1.37; in assay [13], 1.66 (inactive); in assay [14], 0.959 (inactive); in [15], 1.08 (inactive). In addition, the composite z-score in [4] is -1.7 (inactive); in assay [10] it was 0.0721; in assay [11], 0.543 (inactive); with XIP peptide (Xip251-270), 0.906.

Consider `C=CCC(OC(C)=O)[C@@H]1[C@@H](N(Cc2ccc(-c3ccccc3)cc2)C(=O)c2ccc(-c3ccccc3)cc2)c2cc(OCCCO)ccc2N1C(=O)c1ccc2ccccc2c1` (some centres undefined), for which the z-score in [1] is -0.723; in assay [2], 0.416 (inactive); in [3], 0.149 (inactive); in assay [5] it was 0.35 (inactive); in assay [6], -0.583 (inactive); in assay [7], -0.91 (inactive). Also, the z-score in assay [8] was -0.756 (inactive); in assay [9] it was -0.205; in assay [12], 0.248; in assay [13] it was -0.68 (inactive); in assay [14], 0.215 (inactive); in [15], -0.144 (inactive). Further, the composite z-score in assay [4] was -0.746 (inactive); in [10] it was 0.0423; in [11], -0.29 (inactive); in the assay with XIP peptide (Xip251-270), -0.482.

The record behind these values is PubChem BioAssay.
